Reference: the supplement of paper PMC8728848
Only a selection was taken, and the strongest signals are over-represented in it overall.

How the values were obtained:
Assay in all cases: glycan array binding signal (z-score within array); higher = stronger binding
Settings in all cases: glycan notation: IUPAC condensed, linker removed
Gal6S(b1-3)GlcNAc = biological target: Gal6S(b1-3)GlcNAc
Procedure, shortened: (§1)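 From the Consortium for Functional Glycomics database, 3228 arrays were curated, keeping only those whose protein sequence was available. Binding is given as a within-array Z-score averaged across arrays sharing a protein sequence and across linkers. Negative Z-scores can be read as non-binding.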

Gal6S(b1-3)GlcNAc6S = biological target: Gal6S(b1-3)GlcNAc6S
Procedure, shortened: as §1

GalNAc(b1-4)GlcNAc = biological target: GalNAc(b1-4)GlcNAc
Procedure, shortened: as §1

GalNAc(b1-4)GlcNAc6S = biological target: GalNAc(b1-4)GlcNAc6S
Procedure, shortened: as §1

[1] = biological target: GlcNAc(b1-2)Man(a1-3)[GlcNAc(b1-2)Man(a1-6)]Man(b1-4)GlcNAc(b1-4)GlcNAc
Procedure, shortened: as §1

[2] = biological target: GlcNAc(b1-2)[GlcNAc(b1-4)]Man(a1-3)[GlcNAc(b1-4)][GlcNAc(b1-2)[GlcNAc(b1-6)]Man(a1-6)]Man(b1-4)GlcNAc(b1-4)GlcNAc
Procedure, shortened: as §1

GlcNAc(b1-3)Fuc = biological target: GlcNAc(b1-3)Fuc
Procedure, shortened: as §1

[3] = biological target: GlcNAc(b1-3)Gal(b1-4)GlcNAc(b1-3)Gal(b1-4)GlcNAc(b1-3)Gal(b1-4)GlcNAc(b1-3)Gal(b1-4)GlcNAc(b1-2)Man(a1-3)[GlcNAc(b1-3)Gal(b1-4)GlcNAc(b1-3)Gal(b1-4)GlcNAc(b1-3)Gal(b1-4)GlcNAc(b1-3)Gal(b1-4)GlcNAc(b1-2)Man(a1-6)]Man(b1-4)GlcNAc(b1-4)GlcNAc
Procedure, shortened: as §1

[4] = biological target: GlcNAc(b1-3)Gal(b1-4)GlcNAc(b1-3)[GlcNAc(b1-3)Gal(b1-4)GlcNAc(b1-3)]GalNAc
Procedure, shortened: as §1

[5] = biological target: GlcNAc(b1-3)Gal(b1-4)GlcNAc(b1-6)[GlcNAc(b1-3)]Gal(b1-4)GlcNAc
Procedure, shortened: as §1

GlcNAc(b1-6)GalNAc = biological target: GlcNAc(b1-6)GalNAc
Procedure, shortened: as §1

[6] = biological target: Kdn(a2-3)Gal(b1-4)[Fuc(a1-3)]GlcNAc
Procedure, shortened: as §1

[7] = biological target: Man(a1-3)[Man(a1-6)]Man(a1-6)[Man(a1-3)]Man
Procedure, shortened: as §1

[8] = biological target: Neu5Ac(a2-3)Gal(b1-3)GlcNAc(b1-3)GalNAc
Procedure, shortened: as §1

[9] = biological target: Neu5Ac(a2-3)Gal(b1-3)GlcNAc6S
Procedure, shortened: as §1

[10] = biological target: Neu5Ac(a2-3)Gal(b1-4)GlcNAc(b1-3)Gal(b1-3)GlcNAc
Procedure, shortened: as §1

[11] = biological target: Neu5Ac(a2-3)Gal(b1-4)GlcNAc(b1-3)Gal(b1-4)GlcNAc(b1-3)Gal(b1-4)GlcNAc(b1-2)Man(a1-3)[Neu5Ac(a2-3)Gal(b1-4)GlcNAc(b1-3)Gal(b1-4)GlcNAc(b1-3)Gal(b1-4)GlcNAc(b1-2)Man(a1-6)]GalNAc
Procedure, shortened: as §1

[12] = biological target: Neu5Ac(a2-3)Gal(b1-4)[Fuc(a1-3)]GlcNAc(b1-3)Gal
Procedure, shortened: as §1

[13] = biological target: Neu5Ac(a2-6)Gal(b1-4)GlcNAc(b1-2)Man(a1-3)Man(b1-4)GlcNAc(b1-4)GlcNAc
Procedure, shortened: as §1

[14] = biological target: Neu5Ac(a2-6)Gal(b1-4)GlcNAc(b1-6)[Gal(b1-3)]GalNAc
Procedure, shortened: as §1

[15] = biological target: Neu5Ac(a2-8)Neu5Ac(a2-3)Gal(b1-4)GlcNAc
Procedure, shortened: as §1

[16] = biological target: Neu5Ac(a2-8)Neu5Ac(a2-3)[Gal(b1-3)GalNAc(b1-4)]Gal(b1-4)Glc
Procedure, shortened: as §1

[17] = biological target: Neu5Ac(a2-8)Neu5Gc(a2-3)Gal(b1-4)GlcNAc
Procedure, shortened: as §1

[18] = biological target: Neu5Gc(a2-6)Gal(b1-4)GlcNAc
Procedure, shortened: as §1

[19] = biological target: Neu5Gc(b2-6)Gal(b1-4)GlcNAc
Procedure, shortened: as §1

B1: YghJ (Escherichia coli), E3PJ90 (protein)
chain: MNKKFKYKKSLLAAILSATLLAGCDGGGSGSSSDTPPVDSGTGSLPEVKPDPTPNPEPTPEPTPDPEPTPEPIPDPEPTPEPEPEPVPTKTGYLTLGGSQRVTGATCNGESSDGFTFKPGEDVTCVAGNTTIATFNTQSEAARSLRAVEKVSFSLEDAQELAGSDDKKSNAVSLVTSSNSCPANTEQVCLTFSSVIESKRFDSLYKQIDLAPEEFKKLVNEEVENNAATDKAPSTHTSPVVPVTTPGTKPDLNASFVSANAEQFYQYQPTEIILSEGRLVDSQGYGVAGVNYYTNSGRGVTGENGEFSFSWGEAISFGIDTFELGSVRGNKSTIALTELGDEVRGANIDQLIHRYSTTGQNNTRVVPDDVRKVFAEYPNVINEIINLSLSNGATLGEGEQVVNLPNEFIEQFNTGQAKEIDTAICAKTDGCNEARWFSLTTRNVNDGQIQGVINKLWGVDTNYKSVSKFHVFHDSTNFYGSTGNARGQAVVNISNAAFPILMARNDKNYWLAFGEKRAWDKNELAYITEAPSIVRPENVTRETASFNLPFISLGQVGDGKLMVIGNPHYNSILRCPNGYSWNGGVNKDGQCTLNSDPDDMKNFMENVLRYLSNDRWLPDAKSSMTVGTNLETVYFKKHGQVLGNSAPFAFHKDFTGITVKPMTSYGNLNPDEVPLLILNGFEYVTQWGSDPYSIPLRADTSKPKLTQQDVTDLIAYMNKGGSVLIMENVMSNLKEESASGFVRLLDAAGLSMALNKSVVNNDPQGYPDRVRQRRSTPIWVYERYPAVDGKPPYTIDDTTKEVIWKYQQENKPDDKPKLEVASWQEEVEGKQVTQFAFIDEADHKTPESLAAAKQRILDAFPGLEVCKDSDYHYEVNCLEYRPGTDVPVTGGMYVPQYTQLDLSADTAKAMLQAADLGTNIQRLYQHELYFRTNGRQGERLNSVDLERLYQNMSVWLWNETKYRYEEGKEDELGFKTFTEFLNCYTNNAYVGTQCSAELKKSLIDNKMIYGEESSKAGMMNPSYPLNYMEKPLTRLMLGRSWWDLNIKVDVEKYPGVVNTNGETVTQNINLYSAPTKWFAGNMQSTGLWAPAQQEVSIESKSTVPVTVTVALADDLTGREKHEVSLNRPPRVTKTYDLKANDKVTFKVPYGGLIYIKGDSKEVQSADFTFTGVVKAPFYKDGKWQHDLNSPAPLGELESASFVYTTPKKNLNASNYTGGLEQFANDLDTFASSMNDFYGRDSEDGKHRMFTYKNLPGHKHRFANDVQISIGDAHSGYPVMNSSFSPNSTTLPTTPLNDWLIWHEVGHNAAETPLTVPGATEVANNVLALYMQDRYLGKMNRVADDITVAPEYLEESNGQAWARGGAGDRLLMYAQLKEWAEKNFDIKKWYPDGTPLPEFYSEREGMKGWNLFQLMHRKARGDEVSNDKFGGKNYCAESNGNAADTLMLCASWVAQTDLSEFFKKWNPGANAYQLPGASEMSFEGGVSQSAYNTLASLDLPKPEQGPETINQVTEHKMSAE
Gal6S(b1-3)GlcNAc
  glycan array binding signal (z-score): 0.437
Gal6S(b1-3)GlcNAc6S
  glycan array binding signal (z-score): 2.04
GalNAc(b1-4)GlcNAc
  glycan array binding signal (z-score): 1.36
GalNAc(b1-4)GlcNAc6S
  glycan array binding signal (z-score): 0.943
[1]
  glycan array binding signal (z-score): 0.16
[2]
  glycan array binding signal (z-score): -0.048
GlcNAc(b1-3)Fuc
  glycan array binding signal (z-score): -0.862
[3]
  glycan array binding signal (z-score): 4.26
[4]
  glycan array binding signal (z-score): 2.97
[5]
  glycan array binding signal (z-score): -1.26
GlcNAc(b1-6)GalNAc
  glycan array binding signal (z-score): -1.05
[6]
  glycan array binding signal (z-score): -0.222
[7]
  glycan array binding signal (z-score): -1.22
[8]
  glycan array binding signal (z-score): -0.159
[9]
  glycan array binding signal (z-score): -0.847
[10]
  glycan array binding signal (z-score): 0.515
[11]
  glycan array binding signal (z-score): 2.64
[12]
  glycan array binding signal (z-score): -1.23
[13]
  glycan array binding signal (z-score): -1
[14]
  glycan array binding signal (z-score): -1.4
[15]
  glycan array binding signal (z-score): 5.47
[16]
  glycan array binding signal (z-score): 0.298
[17]
  glycan array binding signal (z-score): -0.939
[18]
  glycan array binding signal (z-score): -0.154
[19]
  glycan array binding signal (z-score): 3.37
